Data as given in PubChem BioAssay (NCATS).
Where “and” joins values, the source holds several entries; their conditions need not be identical. Equal entries are not always repeated. Results filed as inconclusive are left out. Calls of active or inactive are those of the source. The call rests on the fitted dose curve; in most records, active means well fitted curve in the direction sought with a large enough effect; inconclusive means small, poorly fitted or top-dose-only effect, or another doubt; inactive means no such curve, though single readings can be large; an effect the other way counts as inactive or inconclusive.

Tests used:
[1] = P-glycoprotein substrates identified in KB-8-5-11 adenocarcinoma cell line, qHTS therapeutic library screen (AID 1346987); further: nearly all actives have a fitted effect of over 65% in size; further: potency means the concentration at half of the fitted maximal effect
Outline: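 KB-8-5-11: colchicine-selected sub-line of KB-3-1 over-expressing P-gp; assay medium lacked colchicine. 72 h drug exposure at 37 degree C, CellTiter-Glo.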

[2] = NS1 protein of Zika virus - qHTS assay to identify small molecule inhibitors in human HEK 293 cells (AID 1347053); further: series mostly up to about 46 µM; nearly all actives have a fitted effect of over 55% in size
Outline: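 HEK 293 cells pretreated with compound for 1 h, then infected with ZIKV MR766 (MOI 0.5) for 24 h at 37 C. NS1 detected by TR-FRET with two anti-NS1 antibodies; normalized to uninfected (0%) and infected (100%) wells.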

[3] = qHTS of pediatric cancer cell lines to identify multiple opportunities for drug repurposing: Primary screen for DAOY cells (AID 1347090); further: nearly all actives have a fitted effect of over 55% in size; further: potency means the concentration at half of the fitted maximal effect
Outline: (§1)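 Eight- or eleven-point concentration series, 48 h treatment at 37 degrees C in growth media; readout CellTiter-Glo luminescence. Potency and efficacy were taken from the concentration-response curves.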

[4] = qHTS of pediatric cancer cell lines to identify multiple opportunities for drug repurposing: Primary screen for SJ-GBM2 cells (AID 1347091); further: potency means the concentration at half of the fitted maximal effect
Outline: as §1

[5] = qHTS of pediatric cancer cell lines to identify multiple opportunities for drug repurposing: Primary screen for A673 cells (AID 1347092); further: nearly all actives have a fitted effect of over 45% in size; further: potency means the concentration at half of the fitted maximal effect
Outline: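 Titration-based qHTS on A673 cells: MIPE compounds spanned 11 points (0.78 nM to 46 µM final), NPC compounds 8 points (0.59 nM to 46 µM final). Viability after 48 h was measured by ATP luminescence.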

[6] = qHTS of pediatric cancer cell lines to identify multiple opportunities for drug repurposing: Primary screen for SK-N-MC cells (AID 1347093); further: potency means the concentration at half of the fitted maximal effect
Outline: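 Metabolically active cells were quantified by ATP-dependent luminescence (CellTiter-Glo, 15 min at room temperature) following 48 h treatment. Cells had been plated at 500-1,000 per well and settled for 5 h beforehand.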

[7] = qHTS of pediatric cancer cell lines to identify multiple opportunities for drug repurposing: Primary screen for BT-37 cells (AID 1347094); further: potency means the concentration at half of the fitted maximal effect
Outline: (§2)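 Phenotypic viability qHTS, 48 h compound exposure, CellTiter-Glo luminescence read-out; multi-concentration dosing so that potency and efficacy derive directly from the primary screen's curves.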

[8] = qHTS of pediatric cancer cell lines to identify multiple opportunities for drug repurposing: Primary screen for NB-EBc1 cells (AID 1347095); further: potency means the concentration at half of the fitted maximal effect
Outline: as §2

[9] = qHTS of pediatric cancer cell lines to identify multiple opportunities for drug repurposing: Primary screen for U-2 OS cells (AID 1347096); further: nearly all actives have a fitted effect of over 50% in size; further: potency means the concentration at half of the fitted maximal effect
Outline: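 Cells (500-1,000/well) in growth media were settled 5 h at 37 degrees C, then given compounds for 48 h. Viability was read as CellTiter-Glo luminescence. Primary runs used MIPE at 11 points (0.78 nM-46 µM) and NPC at 8 points (0.59 nM-46 µM); follow-ups used 11 points.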

[10] = qHTS of pediatric cancer cell lines to identify multiple opportunities for drug repurposing: Primary screen for Saos-2 cells (AID 1347097); further: nearly all actives have a fitted effect of over 40% in size; further: potency means the concentration at half of the fitted maximal effect
Outline: as §2

[11] = qHTS of pediatric cancer cell lines to identify multiple opportunities for drug repurposing: Primary screen for SK-N-SH cells (AID 1347098); further: nearly all actives have a fitted effect of over 65% in size; further: potency means the concentration at half of the fitted maximal effect
Outline: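 Cells (500-1,000/well) rested 5 h, then received compounds for 48 h; metabolically active cells were measured by CellTiter-Glo luminescence. Final concentrations spanned up to 46 µM (MIPE, 11-point) or 0.59 nM-46 µM (NPC, 8-point) in primary screens, 11-point in follow-ups.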

[12] = qHTS of pediatric cancer cell lines to identify multiple opportunities for drug repurposing: Primary screen for NB1643 cells (AID 1347099); further: nearly all actives have a fitted effect of over 50% in size; further: potency means the concentration at half of the fitted maximal effect
Outline: as §2

[13] = qHTS of pediatric cancer cell lines to identify multiple opportunities for drug repurposing: Primary screen for TC32 cells (AID 1347089); further: nearly all actives have a fitted effect of over 60% in size
Outline: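 A viability screen of TC32 cells was run over 48 h, with primary MIPE doses spanning 0.78 nM–46 µM and NPC doses 0.59 nM–46 µM. ATP luminescence (CellTiter-Glo) served as the read-out.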

Measured: Potency

O=NN(CCCl)C(=O)NC1CCCCC1
not listed: [13]
inactive: all other assays above

CC(C)OC(=O)C(C(=O)OC(C)C)=C1SC=CS1
not listed: [3] | [5]
inactive: all other assays above

COCCCOc1cc(C[C@@H](C[C@H](N)[C@@H](O)C[C@H](C(=O)NCC(C)(C)C(N)=O)C(C)C)C(C)C)ccc1OC
not listed: [13]
inactive: all other assays above

COc1ccc2cc3[n+](cc2c1OC)CCc1cc2c(cc1-3)OCO2
inactive: [1] | [2] | [4] | [9] | [11]
active: [3] 6.68 µM and 18.7 µM | [5] 2.11 µM and 2.35 µM | [6] 8.41 µM and 18.7 µM | [12] 15 µM and 18.7 µM

COc1ncnc(NS(=O)(=O)c2ccc(N)cc2)c1OC
not listed: [3] | [5]
inactive: all other assays above

COC(c1ccccc1)(c1ccccc1)[C@H](Oc1nc(C)cc(C)n1)C(=O)O
not listed: [13]
inactive: all other assays above

CCC(C)(C)c1ccc(CC(C)CN2C[C@@H](C)O[C@@H](C)C2)cc1 (stereo partly drawn)
not listed: [3] | [5] | [6] | [10] | [13]
inactive: all other assays above

Cc1c(-c2ccc(O)cc2)n(Cc2ccc(OCCN3CCCCCC3)cc2)c2ccc(O)cc12
not listed: [1] | [3] | [6] | [8] | [10]
inactive: all other assays above

CC(C)(C)C(=O)OCOP(=O)(COCCn1cnc2c(N)ncnc21)OCOC(=O)C(C)(C)C
active: [5] 2.11 µM and 743 nM | [6] 188 nM and 1 nM | [7] 3.47 µM and 10.9 µM | [8] 2.99 µM and 662 nM | [10] 26.6 µM and 23.5 µM | [11] 15.4 µM and 27.1 µM | [12] 11.9 µM and 18.7 µM
inactive: [1] | [2] | [9]

COC(=O)Nc1nc2ccc(Sc3ccccc3)cc2[nH]1
inactive: [2] | [11]
active: [1] 495 nM and 1.18 µM | [4] 833 nM | [5] 1.06 µM and 935 nM | [6] 841 nM and 590 nM | [7] 1.74 µM and 3.06 µM | [8] 469 nM | [9] 13300 nM | [10] 841 nM and 2.35 µM
